Screens: PubChem BioAssay, The Scripps Research Institute Molecular Screening Center
LEDGF integ inh = blockers of LEDGF/p75-dependent integrase strand transfer – biochemical, TR-FRET, high throughput, primary screen; AID 743269, 2014; HIV-1 integrase (with human LEDGF/p75); TR-FRET IN-LEDGF/p75 DNA integration, Eu/Cy5; 370,000 compounds, 0.64% hits; inhibition, % at 3.7 µM;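 active means inhibition above the screen-wide mean plus 3 SD, cut at about 13% in these data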;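 further: signal is the Cy5 over europium emission ratio at 671 and 618 nm; 0% = plate median of compound wells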
PLCb3 inh = human PLC-beta3 inhibitors, primary screen, biochemical, fluorescence; Purified PLC-beta3, fluorogenic substrate; AID 720704, 2013; 370,000 compounds, 0.18% hits; inhibition, % at 12.2 µM; in the data active means inhibition above about 11%;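 further: 0% = median of compound wells on plate and 100% = full blocker control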
UHRF1 MBD2 ctr = UHRF1 methylated DNA binding inhibitors, primary screen, counter-screen for MBD2 inhibitor project, biochemical, TR-FRET, human UHRF1, single concentration; UHRF1 binding to methylated oligo; inhibition, % at 4.4 µM; 370,000 compounds, 0.75% hits; in the data active means inhibition above about 21%;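 further: UHRF1 SRA domain binding a hemimethylated CpG hairpin DNA probe; 0% = median of test compound wells and 100% = reference inhibitor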
PLC-gamma1 inh = PLC-gamma1 enzyme inhibitors, primary screen, biochemical, fluorescence, purified enzyme; 370,000 compounds, 0.84% hits; AID 720700, 2013; fluorogenic substrate; 1-phosphatidylinositol 4,5-bisphosphate phosphodiesterase gamma-1 (Homo sapiens), P19174; inhibition, % at 12.2 µM
MBD2 inh = inhibitors of MBD2 binding to methylated DNA, primary screen, biochemical, TR-FRET, DNA-binding domain, human; Methyl-CpG-binding domain protein 2 (Homo sapiens), Q9UBB5; MBD2 binding to methylated oligonucleotide; inhibition, % at 4.4 µM; 370,000 compounds, 0.31% hits; in the data active means inhibition above about 13%
PLCg1 ctr = PLC-gamma1 enzyme inhibitors, counter-screen for PLC-beta3 inhibitor project, biochemical, fluorescence | shares compounds with PLC-gamma1 inh | purified PLC-gamma1, fluorogenic substrate | inhibition, % at 12.3 µM | 3,300 compounds, 3.1% hits
PLCbeta3 conf = PLC-beta3 inhibitor confirmation, biochemical, fluorescence, purified enzyme. AID 743261, 2014. shares compounds with PLC-gamma1 inh. fluorogenic substrate fluorescence. inhibition, % at 12.3 µM. 3,300 compounds, 1% hits; in the data active means inhibition above about 11%
Starred values were filed as active, the others as inactive; . = not tested or not shown. The list is not random: actives were taken first. Their share in the collection is about 2.3%. Unless noted, no stated cut-off is given here; in the data, active means inhibition above about 9.5%; inactive means the rest.

SMILES	LEDGF integ inh	PLCb3 inh	UHRF1 MBD2 ctr	PLC-gamma1 inh	MBD2 inh	PLCg1 ctr	PLCbeta3 conf
CC(=O)Nc1ccc(OC(=O)c2ccc(Cl)cc2)cc1	4	11*	7	4	4	-9	-4
O=C(O)CS(=O)CC(=O)Nc1cccc(C(F)(F)F)c1 (centres undefined)	0	2	-1	20*	-4	25*	-2
Cc1ccccc1OCC(=O)OCC(=O)N1CCCc2ccccc21	9	1	-1	-1	-6	.	.
O=C1CSc2ccc(C(=O)N3CCCC(C(=O)N4CCN(c5ccc(F)cc5)CC4)C3)cc2N1 (centres undefined)	-2	2	2	2	3	.	.
Cc1ccc(Cn2c(-c3nonc3N)nc3ccccc32)cc1	1	-6	-1	-2	1	.	.
O=C(c1ccccc1)N1CCN=C1SCc1ccc([N+](=O)[O-])cc1	1	-3	1	9.6*	0	-3	0
Cc1nc([N+](=O)[O-])c(Br)n1CC(=O)c1ccc(F)cc1	2	-2	-1	8	0	.	.
CCOC(=O)c1c(CC(C)C)csc1NC(=O)C(C)C	0	2	1	3	-1	.	.
COc1ccc(S[C@]2(C(=O)NCCCN(C)C)CC(=O)N[C@@H]2c2ccc(OC)cc2)cc1	0	-2	-2	-1	-2	.	.
C=CCN(Cc1ccc2c(c1)OCO2)C(C#Cc1ccccc1)c1ccccc1C(F)(F)F (centres undefined)	1	-3	1	-3	3	.	.
CN1CCC(NC(=O)c2ccncc2)CC1	-1	-1	-2	-1	3	.	.
C[C@H](CO)N1C[C@H](C)[C@@H](CN(C)C(=O)c2ccccc2)OCc2cn(nn2)CCCC1=O	7	11*	4	4	-5	1	5
O=C(Nc1nc(-c2ccc(F)c(F)c2)cs1)Nc1ccc(F)cc1F	2	3	-3	10*	-5	3	-1
Cc1ccc(C(C(=O)NC2CCCCC2)N(Cc2ccco2)C(=O)C2COc3ccccc3O2)o1 (centres undefined)	2	-4	7	9.6*	2	9	1
O=C(c1cccs1)N1CC[C@H]2[C@H](CCCN2Cc2cc(F)cc(F)c2)C1	-1	-4	0	1	-1	.	.
Cc1nc([N+](=O)[O-])c(Br)n1CC(=O)c1cccc([N+](=O)[O-])c1	3	6	0	9.9*	0	9	-3
CCc1cc(C(=O)NNC(=O)CCN2CCN(c3ccccc3)CC2)sc1C	-1	-7	1	1	7	.	.
O=C(NCC(=O)N(CC1CCCO1)C(C(=O)NC1CCCCC1)c1ccc(F)cc1)c1ccco1 (centres undefined)	-1	1	5	3	1	.	.
Cc1ccc(CNC(=O)CN(c2cccc([N+](=O)[O-])c2)S(C)(=O)=O)cc1	7	3	2	11*	-5	-2	-3
COc1ccc(C#Cc2ccc3c(c2)[C@H]2[C@H](CCN2S(=O)(=O)c2ccccc2F)[C@H](CO)N3C)cc1	4	-69	-1	-50	-8	.	.
CCOC(=O)CSc1nnnn1-c1cc(OC)c(Cl)cc1OC	0	1	1	9.8*	-1	-4	-2
O=c1c(=O)n(O)c2ccccc2n1O	4	-1	-1	13*	0	-6	-2
NC(=O)c1cc(S(=O)(=O)NCCc2ccc(Cl)cc2)cs1	4	-6	3	12*	-3	-6	-5
Clc1nnc(Cl)c2c1ncn2Cc1ccccc1	3	4	3	11*	-4	-3	-1
O=C(c1ccco1)N1CCN(C(=O)c2cnn(-c3ccc(Cl)cc3)c2C2CCNCC2)CC1	3	-8	-2	1	4	.	.
SMILES	LEDGF integ inh	PLCb3 inh	UHRF1 MBD2 ctr	PLC-gamma1 inh	MBD2 inh	PLCg1 ctr	PLCbeta3 conf
CCOC(=O)N1CCN(C(=O)C[C@@H]2C(=O)N(Cc3ccc(OC)cc3)C3=CCN(C(=O)OC(C)(C)C)C[C@]32C(=O)OCC)CC1	-2	3	1	0	-1	.	.
Cc1ccc(OC(=O)C2CCN(C(=O)c3ccccc3C)CC2)c(Br)c1	-8	0	4	11*	0	-4	-5
O=C(Cn1c(-c2cncs2)nc2ccccc21)N1CCCCC1	-2	-2	1	1	-3	.	.
Cc1ccc(NC(=S)N2CCN(c3ccccn3)CC2)cc1C	4	0	1	11*	-6	-1	2
CC[C@H](CCCCCC#N)CCC(=O)N(c1ccccc1)c1ccccc1	2	2	1	-1	-1	.	.
O=C(CCNS(=O)(=O)c1ccccc1C(F)(F)F)NCCCSc1ccccc1	11	-1	-3	12*	-3	-6	-1
CN(C)c1nc(Nc2ccccc2)nc(Oc2ccc(=O)[nH]n2)n1	-1	3	0	4	5	.	.
CC(C)(C)c1ccc(OCC(O)CN2CCN(C(=O)c3ccccc3)CC2)cc1 (centres undefined)	2	9	-3	14*	-5	-1	0
NC(=O)c1cc(S(=O)(=O)NCCc2ccccc2)cs1	1	-5	-2	1	2	.	.
CN1C(=O)[C@@](O)(c2cn(C)c3ccccc23)c2cc(F)ccc21	2	12*	5	3	-8	-6	-3
CC(=O)Nc1ccc(N2CC(C)(C)C2=O)cc1	2	5	6	13*	4	-3	1
CSCC[C@H](NC(=O)c1nn(C)c(=O)c2ccccc12)c1nc2ccccc2[nH]1	0	1	-2	13*	-1	-9	-6
CC(=O)Nc1cnc(NC(=O)c2cccc(F)c2)cc1C	2	11*	5	7	-5	1	-1
O=C1OCC2=C1C(c1ccc(Cl)cc1)CC(=O)N2c1ccc(F)cc1 (centres undefined)	0	-4	1	-1	2	.	.
C#CCN(C[C@@H]1[C@@H](OC(=O)NC2CCCC2)[C@@H](OC(=O)NC2CCCC2)CN(C(=O)OC(C)C)N1C(=O)OC(C)C)S(=O)(=O)c1ccc(C)cc1	5	0	1	11*	4	-6	-7
